This passage reports growth results from PubChem BioAssay (NCI).

Each structure is given as a SMILES string. Compounds without any hit were thinned out: in the full panel of roughly 83,000, 20% have a hit.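 Testing used 96-well plates and a 48-hour single-concentration exposure. Example: -40 means 40% of the starting cells died.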 Values without a mark were called inactive. Active and inactive are the calls of the source. Rule for the calls: active = growth percent below 10; inactive = the rest.

For the assay, the system named is HL-60(TB) leukemia. The assay is described as follows: NCI-60 one-dose screen, 48 h (100 = growth as untreated, 0 = no growth, -100 = all killed). To be noted: 10 µM unless noted.
Consider `O=C(CCN1C(=O)/C(=C/c2ccc(O)cc2)SC1=S)Nc1ccccc1`, for which the growth is 61.2%.

On to `Cc1cc(Nc2cccc(C(F)(F)F)c2)n2c(nc3ccccc32)c1C#N`, for which the growth is 31.8%.

On to `Cc1cc(N2CCCC2)nc(N(CCCNc2ccnc3cc(Cl)ccc23)Cc2ccc3c(c2)OCO3)n1`, for which the growth is -62.9% (active).

As to `COc1ccccc1Nc1nc2c(s1)C1=CC[C@H]3[C@@H]4CC[C@H]([C@H](C)CCCC(C)C)[C@@]4(C)CC[C@@H]3[C@@]1(C)CC2`, the growth was 102%.

With `COc1ccc(-c2c(N)n[nH]c2-c2cc(OC)c3c(c2)OCCO3)cc1`, the growth is 47.1%.

`Cc1ccc(-c2cc(-c3cccc(Nc4ccnc5cc(Cl)ccc45)c3)nc3nc(N)[nH]c(=O)c23)cc1`: the growth is 58%.

With `CCCCCCCC/C=C/CCCCCCCC1=NC(C)(C)CN1C(C)(C)CO`, the growth was -59.8% (active).

For `C[C@H](C(=O)N[C@@H](Cc1ccc(-c2ccccc2)cc1)C(=O)NC1CC(C)(C)N(C)C(C)(C)C1)c1ccc(-c2ccccc2)c(F)c1`, the growth was -61.2% (active).

`CC(C)(C)n1cc(-c2ccnc(NCCCNS(=O)(=O)c3ccc(Cl)cc3)c2)c(-c2cccc(F)c2)n1`: the growth was 85.8%.

With `O=C(Nc1ccc(Cl)cc1)Nc1ccc(Cl)c(C(F)(F)F)c1`, the growth was -60.8% (active).

As to `CC1=C(C(=O)OCC2CCN(C(=O)OC(C)(C)C)CC2)[C@@H](c2cccc(C#N)c2)C2=C(CC(C)(C)CC2=O)N1`, the growth is 16.8%.

For the compound `CC(=O)N(C)c1ccc(Nc2cc(C)[nH]c3ccc4ncnc4c23)cc1`, the growth was 21.3%.
